From the supplement of paper PMC6555819

Key:
Test in all cases: PBM binding z-score (relative to random genomic background probes); higher = stronger binding; sequences stand for … in GC…GCGATTGACAGCGTAGAATGAAGG
[1] = system: RARb homodimer (NR concentration 270 nM)
Summary of the method: (§1)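 Binding z-scores take random background probes as their reference. They come from custom Agilent 4×180K protein-binding microarrays incubated 1 h with ligand-free nuclear receptor dimers, with antibodies against each partner (one per run) detecting binding. Scanned fluorescence was regression-normalized.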

[2] = system: RARg:RXRa (NR concentration 270 nM, RXRa partner concentration 90 nM)
Summary of the method: as §1

[3] = system: RARg homodimer (NR concentration 270 nM)
Summary of the method: as §1

[4] = system: RXRa DBDmut IVT, anti-RXR (DBD mutation: RXRa K156A/R161A, NR concentration 90 nM)
Summary of the method: as §1

[5] = system: RXRa homodimer (NR concentration 180 nM)
Summary of the method: as §1

[6] = system: THRa:RXRa (NR concentration 90 nM, RXRa partner concentration 90 nM)
Summary of the method: as §1

[7] = system: THRa homodimer (NR concentration 90 nM)
Summary of the method: as §1

[8] = system: VDR homodimer (NR concentration 270 nM)
Summary of the method: as §1

Sequence	PBM binding z-score [1]	PBM binding z-score [2]	PBM binding z-score [3]	PBM binding z-score [4]	PBM binding z-score [5]	PBM binding z-score [6]	PBM binding z-score [7]	PBM binding z-score [8]
TCTGGTAGGTCAGTTGGTCAGCTAACGAGCTGCC	2.92	3.09	3.99	0.902	1.37	0.644	0.0551	0.292
TCTATTAGTTGAAGGGCAACCGTCGAGTCCGTTT	1.41	0.513	0.573	1.63	0.558	0.234	0.122	1.61
GCGACTGGGGCATCAGCAGGTTACCTTAACTTAA	0.872	0.268	0.175	0.145	0.259	1.8	2.05	-0.071
TAGCCTACGTCATGCGGGCCAGTATAGTGTCGGC	-0.71	-0.452	-0.536	-0.98	-0.341	-1.7	-0.856	-1.16
CCGAGTGGGGCAAGGTTACCATAACGCACAGCCA	1.3	1.07	1.2	-0.421	1.3	1.53	0.265	0.121
TCTCGGAGGACACGAAGTTCAGAGCTTTCCAGAG	2.07	1.17	2.04	1.08	0.47	1.72	0.372	2.38
GGAACGAGGACATTCGAGTTGATAGCATGGCGAT	-0.261	0.285	0.773	2.25	0.11	2.2	0.823	1.65
CAAACTAGGTCAAAGCTCAAAGTCGAGCCAACCA	2.4	4.14	4.25	1.91	3.7	2.39	0.666	0.583
CCTATTAGGTGACCATAAGGGCAACCGAAGCTCG	2.13	2.09	1.22	-0.22	1.08	2.64	1.52	0.127
TCATATAGGTACACAGGTGAAAGTCCGTAAGTTA	1.25	0.77	0.513	2.06	1.27	0.937	0.627	1.07
TCAGACAGGTGAAGGTAACTCAAGTACGCAGTCG	0.996	0.573	0.747	1.54	1.13	1.68	0.516	0.389
ATATGTAGGTTATCTGGTCATTCAGTTTGCGCAT	1.34	1.39	1.15	1.08	1.46	0.737	0.562	1.07
CTACCAAGGTGAACAAGGTCGTTCATTACTATTC	2.93	2.18	1.75	2.32	2.27	3.56	2.2	3.38
ATCTCTAGGTAAGACTCATTTCAGTGAAGAACGC	0.362	-0.0496	0.0938	0.594	-0.0279	0.358	0.931	0.563
TCGAGTAGGTTAGGGGAATTCAGAATGGCGTCGA	0.239	-0.23	-0.153	0.0691	-0.0464	0.0502	-0.191	-0.0168
TCTTGTAGATCAATAGAGGTTAAGAACGTGCGCT	1.05	0.792	0.716	0.923	1.54	2.33	-0.182	0.37
CCGGACAGGTGAAAGGTAACTCAGTCTGGTACGC	0.991	1.57	0.863	-0.0224	1.89	0.766	0.12	0.0749
TAGGCTAGGTCATGGGCCAGTATACCACGCGAAC	2.94	4.33	4.94	0.455	3.29	3.11	1.2	0.234
TCGAGTAGGTTAGTCCGGGCATTCAGCCAACATA	0.125	-0.242	-0.282	0.0956	-0.186	0.527	-0.31	-0.163
ATCGACAGGTCGACGAGGTGAGTATACACCGTTT	0.949	1.55	1.78	0.12	1.58	2.58	0.428	0.49
TCTAGTTGGTCAAAGGTCAGACACTCGAAATGCG	4.51	6.12	5.15	1.57	6.68	3.09	1.49	1.89
GCTGCTAGGTCAACTGATGGTCAGCTTAAGCTCG	3.69	5.24	5.28	1.76	3	3.07	0.988	-0.0541
TGAATGAGGTTATAAGATCTGGGAACGTTGCAAA	0.515	1.04	0.631	0.607	1.61	1.67	0.199	0.194
TCTAGTAGATCAAAGGTTAAGAAAGCCGAAGCCT	1.26	1.37	0.721	0.713	3.04	1.19	-0.728	-0.063
ATCTCTAGGTAAGACTCAGTACAGTGAAGAACGC	0.3	0.259	0.586	0.238	0.176	0.369	0.766	0.66
ATCTCTAGGTAACAAGTTCAGTGACAGAGAGGAC	1.97	1.58	1.52	0.868	0.971	1.49	1.14	2.97
TTACCAAGGTGAATGGTCGTTGATGCACGCCTTG	0.707	0.538	0.576	-0.0991	0.73	1.47	0.775	0.132
CCTAGTTGGTTAAGGTCACACACGCTATAGGTAC	4.5	4.48	4.33	2.36	4.63	4.64	6.15	4.12
